# In all, about 2,300 compounds went through this assay and about 330 (14%) showed activity. Only a sample is shown. Values without a mark were called inactive.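 Rule for the calls: active = median modified Z-score above 1.96; inactive = 1.96 or below.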
# System: HepG2 Srxn1-GFP reporter cells (+30 nM CDDO-Me)
# Experiment: Srxn1-GFP intensity median modified Z-score relative to plate median; higher = stronger NRF2 / oxidative stress reporter activation, active = hit call of the paper
# Conditions: 10 µM; exposure time: 24h
# Summary of the method: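 HepG2 Srxn1-GFP BAC reporter cells (20,000 per well, 96-well plates) were co-exposed to an NRF2 activator at 30 nM and compound at 10 μM (≤0.1% DMSO) for 24 h in three replicate plates. After formaldehyde fixation and Hoechst staining, confocal images were analysed per cell for cytoplasmic GFP, excluding images with under 100 cells. The value is the median over replicates of the per-plate modified Z-score of GFP intensity. Scaling used 1.4826 × median absolute deviation.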
row,SMILES,Srxn1-GFP intensity median modified Z-score
1,CC1CN(C)CCN1C(=O)c1ccc(CCNS(C)(=O)=O)s1 (centres undefined),1.16
2,CC(=O)OCC(=O)[C@@]1(O)CCC2C3CC=C4CC(=O)CC[C@]4(C)C3[C@@H](O)C[C@@]21C (some centres undefined) [euspeclibcmpd151],-0.58
3,CC[C@]1(O)CC2CN(CCc3c([nH]c4ccccc34)[C@@](C(=O)OC)(c3cc4c(cc3OC)N(C=O)[C@H]3[C@@](O)(C(=O)OC)[C@H](OC(C)=O)[C@]5(CC)C=CCN6CC[C@]43[C@@H]65)C2)C1 (stereo partly drawn) [euspeclibcmpd836],27.5 (active)
4,O=C(O)CCCCC1SCC2NC(=O)NC21 (centres undefined) [euspeclibcmpd513],-0.118
5,CCN[C@@H]1C[C@H](N)[C@@H](O[C@H]2OC(CN)=CC[C@H]2N)[C@H](O)[C@H]1OC1OC[C@](C)(O)[C@H](NC)[C@H]1O (some centres undefined) [euspeclibcmpd845],-0.391
6,CCCCCCCCCCCCCCCC(=O)OCC(O)c1oc(O)c(O)c1O (stereo not drawn) [euspeclibcmpd862],-0.777
7,CCN(CC)CCOC(=O)C(c1ccccc1)C1CCCCC1 (centres undefined) [euspeclibcmpd1055],0.0961
8,CC(C)CCCC(C)C1CCC2C3=CCC4CC(O)CCC4(C)C3CCC21C (centres undefined) [euspeclibcmpd1991],-0.131
9,CCCN1C(=O)/C(=C/c2ccc(-n3ccnc3)cc2)SC1=S,9.18 (active)
10,COc1ccc([C@@H]2CC(=O)c3c(O)cc(O[C@@H]4O[C@H](CO[C@H]5O[C@@H](C)[C@H](O)[C@@H](O)[C@H]5O)[C@@H](O)[C@H](O)[C@H]4O)cc3O2)cc1O [euspeclibcmpd1499],-0.332
11,Nc1ccc(S(=O)(=O)O)cc1 [euspeclibcmpd2086],2.19 (active)
12,CCC(=O)OCC(=O)C1(OC(=O)CC)C(C)CC2C3CC=C4CC(=O)C=CC4(C)C3(Cl)C(O)CC21C (centres undefined) [euspeclibcmpd31],-0.85
13,C=C(C)[C@@H]1CC[C@]2(C(=O)O)CC[C@]3(C)[C@H](CCC4[C@@]5(C)CC[C@H](O)C(C)(C)C5CC[C@]43C)[C@@H]12 (stereo partly drawn) [euspeclibcmpd1473],-0.366
14,O=c1c(O)c(-c2ccccc2)oc2ccccc12 [euspeclibcmpd1679],1.3
15,CCCCCCc1ccc(O)cc1O [euspeclibcmpd2121],3.73 (active)
16,COc1[nH]c(=N)nc2c1ncn2C1OC(CO)C(O)C1O (centres undefined) [euspeclibcmpd1835],-0.349
17,CCCCCC(=O)Cc1cc(O)cc(O)c1C(=O)Oc1cc(CC(=O)CCCCC)c(C(=O)O)c(OC)c1 [euspeclibcmpd1619],-0.366
18,O=c1c(O)cccc2cc(O)c(O)c(O)c12 [euspeclibcmpd1723],-0.877
19,CCCNCCCCCC[N+](C)(C)C [euspeclibcmpd616],1.43

# From the supplement of paper PMC10498489
